In all, about 420,000 compounds went through this assay and about 64,000 (15%) were called active. Inconclusive results (about 27%) are left out. The list is a sample of the results. A number with no mark means an inactive call. The call rests on the fitted dose curve; in most records, active means well fitted inhibition curve with a large enough effect; inconclusive means small, poorly fitted or top-dose-only effect; inactive means flat fitted curve, though single readings scatter.
On the % scale 0 is the no-effect control and ±100 the full control effect; potency means the concentration at half of the fitted maximal effect.

A short description of the assay: qHTS for Inhibitors of human tyrosyl-DNA phosphodiesterase 1 (TDP1): qHTS in cells in absence of CPT. Further: nearly all actives have a fitted effect of over 55% in size. As to conditions: DT40 Tdp1-/- hTDP1 cells, no CPT, ATP luminescence, 48 h; activity change, negative = growth inhibition: at 46.2 µM (top of the series). In short, it runs like this: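 Chicken DT40 Tdp1-/- cells complemented with human TDP1, screened without camptothecin (DMSO vehicle only), 400 cells/well. Compounds pin-transferred, cells incubated at 37 °C for at least 48 hr. Growth read as ATP-dependent luminescence (CellTiter-Glo, 30 min at RT).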
Consider `Cc1ccc(N(C(=O)CNC(=O)c2ccco2)C(C(=O)NC2CCCC2)c2ccncc2)cc1` (stereo not drawn), for which the “activity change, negative = growth inhibition” value was -6.22%.

In the case of `COc1ccc(OCC(O)CNC(=O)Nc2ccc(Cl)cc2)cc1` (stereo not drawn), the “activity change, negative = growth inhibition” value is 10.9%.

Take `CCCN(CC(=O)Nc1ccccc1C)C(=O)c1cc(=O)[nH]c2ccccc12`: the “activity change, negative = growth inhibition” value was -16.5%.

`COc1cccc(CNC(=O)Cn2ncn3c(cc4ccccc43)c2=O)c1`: the “activity change, negative = growth inhibition” value was -13.4%.

With `COc1cc(Cl)cc(C2NC(=O)NC(C)=C2C(=O)NCc2ccccc2)c1O` (stereo not drawn), the “activity change, negative = growth inhibition” value is -1.85%.

In the case of `O=C(CCCN=C1NS(=O)(=O)c2ccccc21)OCC(=O)c1ccc(F)c(F)c1`, the “activity change, negative = growth inhibition” value is -2.32%.

In the case of `Cc1ccc(C(=O)Nc2nc(N)n(-c3ccccc3)n2)cc1`, the “activity change, negative = growth inhibition” value is -12.3%.

On to `CCc1cnc2c(c1SCC(=O)N1CCC(C)CC1)c(=O)n(C)c(=O)n2C`, for which the Potency was 20.6 µM (active).

Turning to `COc1ccc(C(=O)N(Cc2ccccc2)c2ccc(C)cc2)cc1S(=O)(=O)N1CCOCC1`, the Potency is 14.6 µM (active).

Turning to `COc1cc(OC)c(NC(=O)c2cc(S(=O)(=O)N3CCCC3)cn2C)cc1Cl`, the “activity change, negative = growth inhibition” value is -7.62%.

On to `CCOC(=O)c1cc2occc2n1CC(=O)NC1CCC(C)CC1` (stereo not drawn), for which the “activity change, negative = growth inhibition” value is -7.14%.

Take `CCCS(=O)(=O)c1ncc(Cl)c(C(=O)Nc2scc(-c3ccccc3)c2C(=O)OCC)n1`: the Potency is 3.66 µM (active).

Turning to `C/C(CC(=O)Nc1ccc(C)cc1C)=N\NC(=O)C(C)C`, the “activity change, negative = growth inhibition” value was 8.43%.

As for `O=CNc1cc(-c2ccc(C(=O)N3CCOCC3)cc2)cn2c(-c3ccc(F)cc3)cnc12`, the Potency is 18.4 µM (active).

For the molecule `COc1ccc(CCNC(=O)COC(=O)C2CCCCC2)cc1`, the “activity change, negative = growth inhibition” value was 0.441%.

On to `CCc1ccccc1NC(=O)CSc1nnc([C@@H](NC(=O)OC(C)(C)C)C(C)C)o1`, for which the “activity change, negative = growth inhibition” value is -11%.

As to `CO[C@@H]1[C@@H](OC(N)=O)[C@@H](O)C(Oc2ccc3c(O)c(NC(=O)c4ccc(O)c(CC=C(C)C)c4)c(=O)oc3c2C)OC1(C)C` (stereo partly drawn), the “activity change, negative = growth inhibition” value is -4.77%.

Turning to `CCOC(=O)C1=NN(c2ccc(Cl)cc2)/C(=C/C2=NCCc3cc(OC)c(OC)cc32)S1`, the “activity change, negative = growth inhibition” value was -3.61%.

Regarding `CCn1c(O)c2ccc(C(=O)N=NC(=O)c3cccnc3)cc2c1O`, the “activity change, negative = growth inhibition” value is -4.25%.

Turning to `CCOC(=O)c1ccc(-c2ccc(/C=C(\C#N)C(=O)Nc3ccc(OCC)cc3)o2)cc1`, the “activity change, negative = growth inhibition” value was 1.66%.

Turning to `C[C@@H]1CC[C@]2(O[C@@H](CCO)C[C@H](O)[C@H]2O)O1`, the “activity change, negative = growth inhibition” value is 5.06%.

For the molecule `Cc1ccc(N2C(=O)CC(N3CCSCC3)C2=O)c(C)c1` (stereo not drawn), the “activity change, negative = growth inhibition” value is 15.3%.

`O=C(CSc1ccc(-c2ccccc2)nn1)NCC1CCCO1` (stereo not drawn): the “activity change, negative = growth inhibition” value was -15.8%.

Regarding `O=C(CC1Oc2ccc(Cl)cc2NC1=O)NCc1ccccc1` (stereo not drawn), the “activity change, negative = growth inhibition” value was -3.5%.

As to `COc1cc(OC)cc(C(=O)NC(C(=O)N2CCC2)C(C)C)c1` (stereo not drawn), the “activity change, negative = growth inhibition” value is -6.14%.

As to `COc1ccc2[nH]c(=O)c(CNc3ccc(C)c(C)c3)cc2c1`, the Potency was 8.2 µM (active).

Take `NC(=O)c1ncn([C@@H]2O[C@H](CN=C3NS(=O)(=O)c4ccccc43)[C@@H](O)[C@H]2O)n1`: the “activity change, negative = growth inhibition” value was 2.67%.

As for `Cc1cccc(N2C(=O)c3ccc(C(=O)Nc4cccc(C(=O)O)c4)cc3C2=O)c1`, the “activity change, negative = growth inhibition” value was -29.4%.

Take `Cn1ccc(=Nc2ccc(NC(=O)c3ccc(N=c4ccn(C)c5ccc([N+](=O)[O-])cc45)cc3)cc2)cc1`: the Potency is 3.66 µM (active).

Consider `O=C(C1CC(=O)N(C2CCCC2)C1)N1CCN(c2cccc(C(F)(F)F)c2)CC1` (stereo not drawn), for which the Potency was 11.6 µM (active).

Regarding `COCCn1cnnc1SCC(=O)Nc1cccc(S(=O)(=O)N2CCCCC2)c1`, the “activity change, negative = growth inhibition” value is -10.9%.

As to `O=C(CNS(=O)(=O)c1ccc(Br)s1)NCc1ccc2c(c1)OCO2`, the “activity change, negative = growth inhibition” value is -10.7%.

As for `Cc1cc2c(cc1C)NC(c1ccccn1)C1=C(CC(C)(C)CC1=O)N2` (stereo not drawn), the “activity change, negative = growth inhibition” value is 0.609%.

As to `C=CCNc1nnc(SCC(=O)N2CCCCC2)c2ccccc12`, the “activity change, negative = growth inhibition” value is 4.38%.

Regarding `CC(=O)c1c(C)[nH]c(C(=O)COc2ccc3c(C)cc(=O)oc3c2)c1C`, the Potency was 20.6 µM (active).

As for `Fc1ccc2nc(N3CCCCC3)sc2c1`, the “activity change, negative = growth inhibition” value was 3.23%.

With `Cc1csc(OCC(=O)Nc2ccc(C)c(C)c2)n1`, the “activity change, negative = growth inhibition” value is -2.63%.

Consider `CCn1c(CNC(=O)c2ccccc2)nnc1SCC(=O)N1CCN(c2ccccc2)CC1`, for which the “activity change, negative = growth inhibition” value is -18.4%.

With `COCCCNC(=O)C1CC(=O)N(c2ccc(C)cc2)C1` (stereo not drawn), the “activity change, negative = growth inhibition” value was -14.8%.

On to `CC(=O)Cc1nsc(NC(=O)c2ccc(COc3ccc(C)cc3)o2)n1`, for which the “activity change, negative = growth inhibition” value was 1.76%.

For `COc1ccc(C2CC(c3ccc([N+](=O)[O-])cc3)=NN2C(C)=O)cc1` (stereo not drawn), the Potency was 14.6 µM (active).

As for `Cc1ccc(C)c(-n2ccnc2SCC(N)=O)c1`, the “activity change, negative = growth inhibition” value was -0.269%.

Turning to `Cc1ccccc1S(=O)(=O)NC(=O)C1(C)CCN1C(=O)C1(c2ccc(Cl)cc2)CC1` (stereo not drawn), the “activity change, negative = growth inhibition” value is -13.5%.

On to `COc1ccc(CN2CCC(c3nc4ccc(Cl)cc4[nH]3)CC2)cc1`, for which the Potency was 20.6 µM (active).

Turning to `CCN(CC)C(=O)[C@H]1CC(CC(=O)NCc2ccco2)C(=O)N2CCc3c([nH]c4ccccc34)[C@]12C` (stereo partly drawn), the “activity change, negative = growth inhibition” value is -17.4%.

For `Cc1nn(C)cc1CNC(=O)Nc1ccc(Cl)cc1`, the “activity change, negative = growth inhibition” value is -7.86%.

As to `CN(C(=O)CSc1nnc(N)s1)c1c(N)n(Cc2ccccc2)c(=O)[nH]c1=O`, the “activity change, negative = growth inhibition” value was -3.27%.

Consider `COc1cc(C(=O)Nc2ncccc2C)ccc1OCC(=O)N1CCOCC1`, for which the “activity change, negative = growth inhibition” value is -1.91%.

For `COC(=O)Cc1csc(Nc2c(C)n(C)n(-c3ccccc3)c2=O)n1`, the “activity change, negative = growth inhibition” value was 0.65%.

`CC(C)n1c(-c2ccncc2)n[nH]c1=S`: the “activity change, negative = growth inhibition” value is 1.02%.

Consider `CCN1CCN(C(c2ccc(C)cc2)c2c(O)cc(C)n(Cc3ccco3)c2=O)CC1` (stereo not drawn), for which the “activity change, negative = growth inhibition” value is -8.76%.

As for `O=C(NC1CCN(C(=S)Nc2ccc(Cl)cc2)CC1)C1CCCCC1`, the “activity change, negative = growth inhibition” value was -2.42%.

Turning to `Cc1ccc(NC(=O)COc2ccc(/C=C3/NC(=O)NC3=O)cc2)cc1`, the “activity change, negative = growth inhibition” value is -8.92%.

These data come from PubChem BioAssay AID686978 (National Center for Advancing Translational Sciences (NCATS), 2013).
